Reference: PubChem BioAssay (EPA / NIEHS)
Calls of active or inactive are those of the source. Rule for the calls: active = hit-call score of the fitted dose curve at least 0.9, where 1 is the maximum; inactive = score below 0.9.

Assay: APR_HepG2_NuclearSize_1hr: Apredica 1-hour HepG2 Assay for Nuclear Size (AID 2282670)
Conditions: high-content imaging, actives raise or lower the signal
Method: APR_HepG2_1hr is a cell-based, multiplexed-readout assay that uses HepG2, a human liver cell line, with measurements taken at 1 hour after chemical dosing in a 384-well plate.APR_HepG2_NuclearSize_1hr is one of 10 assay component(s) measured or calculated from the APR_HepG2_1hr assay. It is designed to make measurements of cell phenotype, a form of morphology reporter, as detected with fluorescence intensity signals by HCS Fluorescent Imaging technology.Data from the assay component APR_HepG2_NuclearSize_1hr was analyzed into 1 assay endpoint. This assay endpoint, APR_HepG2_NuclearSize_1hr, was analyzed with bidirectional fitting relative to DMSO as the negative control and baseline of activity. Using a type of morphology reporter, measures of all nuclear dna for gain or loss-of-signal activity can be used to understand the signaling at the nuclear-level. Furthermore, this assay endpoint can be referred to as a primary readout, because this assay has produced multiple assay endpoints where this one serves a signaling function. To generalize the intended target to other relatable targets, this assay endpoint is annotated to the cell morphology intended target family, where the subfamily is organelle conformation.
Cells were treated with dimethyl sulfoxide (DMSO) as a solvent control at a final concentration of 0.5% v/v or with compounds in DMSO with a resulting final DMSO concentration of 0.5% v/v. Compound treatment was done at concentrations of 0.39, 0.78, 1.56, 3.12, 6.24, 12.5, 25, 50, 100, and 200 uM in duplicate on each plate. Cells were treated with compounds for 1, 24, or 72 hr. Carbonyl […] m-chloro-phenylhydrazone (CCCP) and taxol were used as positive controls for mitochondrial function and cytoskeletal stability, respectively; DMSO served as the negative control for this experiment. Cells were fixed by the direct addition of 50 uL formaldehyde in Hank's Balanced Salt Solution (HBSS) to a final concentration of 3.7%. After incubation in the fixation medium for 30 min at room temperature (293-298 K), cells were rinsed twice with HBSS and treated with cell permeabilization buffer (16 uL of 0.5% Triton X-100) for 10 min at room temperature (293-298 K) before labeling. For mitochondrial membrane potential and mitochondrial measurements, pre-fixed cells were incubated with 50 uL of MitoTracker Red CMXRos (Invitrogen) at a concentration of 250 nM for 30 min before fixation. In the remaining cases, post-fixed cells were labeled by incubation with a multiplexed mixture of primary antibodies in HBSS for 60 min at room temperature (293-298 K) to detect immunoreactivity of c-Jun (1:500), phospho-histone H3 (1:100), phospho-histone H2A.x (1:200), p53 (1:400), alpha-tubulin (1:200) and Hoechst 33342 (2 ug/mL). Cells were labeled for multiplexed imaging on two separate plates: a) Hoechst 33342, MitoTracker Red, phospho-histone H3, and alpha-tubulin, and b) Hoechst 33342, phospho-histone H2A.x, and c-Jun. A final rinse with HBSS (50 uL) was performed before analysis. The primary and secondary antibodies for the proteins were phospho-histone H3 (rabbit anti-phospho-histone H3 and FITC-donkey anti-rabbit IgG), phospho-histone H2A.x (mouse anti-phospho-histone H2A.x and FITC-donkey anti-mouse IgG), c-Jun (rabbit anti-phospho-c-Jun and Cy3-donkey anti-rabbit IgG), p53 (sheep anti-p53 and Cy5-donkey anti-sheep IgG), alpha-tubulin (mouse anti-alpha-tubulin and Cy5-donkey anti-mouse IgG). These antibodies are available as the CellCiphr HepG2 assay kit (Millipore).Digital images of each well were captured using a Cellomics ArrayScan VTI (Thermo Scientific Cellomics) (0.8 NA objective, 0.63x optical coupler, and XF-93 filter set) at 20x magnification. The images were acquired using the autofocus feature of the ArrayScan instrument, which entails the following steps. First, the camera focuses on channel 1 (Hoechst 33342), where nuclei are identified. Second, a Z offset of 1 um is used for capturing mitochondria (MitoTracker Red). […]

SMILES	outcome
CCOP(=S)(OCC)Oc1ccc([N+](=O)[O-])cc1	inactive
CC(C)=CC1C(C(=O)OCN2C(=O)C3=C(CCCC3)C2=O)C1(C)C (stereo not given)	inactive
N#CSCSC#N	inactive
O=C(O)c1cc(Oc2ccc(C(F)(F)F)cc2Cl)ccc1[N+](=O)[O-]	inactive
CSC1=N[C@@](C)(c2ccccc2)C(=O)N1Nc1ccccc1	inactive
COP(=O)(OC)C(O)C(Cl)(Cl)Cl (stereo not given)	inactive
COc1ccc(C(=CC(=O)N2CCOCC2)c2ccc(Cl)cc2)cc1OC	inactive
CCCSP(=O)(OCC)SCCC	inactive
CC(=NC#N)N(C)Cc1ccc(Cl)nc1	inactive
CN(C)[C@@H]1C(=O)C(C(N)=O)=C(O)[C@@]2(O)C(=O)C3=C(O)c4c(O)cccc4[C@@](C)(O)[C@H]3[C@H](O)[C@@H]12	inactive
CCC(CC)Nc1c([N+](=O)[O-])cc(C)c(C)c1[N+](=O)[O-]	inactive
FC(F)C(F)(F)OCC(Cn1cncn1)c1ccc(Cl)cc1Cl (stereo not given)	inactive
CCOP(=O)(SC(C)CC)N1CCSC1=O (stereo not given)	inactive
S=C1NCCN1	inactive
CCOP(=O)(OCC)Oc1cc(C)nc(C(C)C)n1	inactive
CCOP(=S)(OCC)OC(Cl)C(Cl)(Cl)Cl (stereo not given)	inactive
CC1(C(=O)Nc2ccc(O)c(Cl)c2Cl)CCCCC1	inactive
CSc1nc(NC(C)C)nc(NC(C)C)n1	inactive
CCc1cccc(CC)c1N(COC)C(=O)CCl	inactive
CCCCOC(=O)c1ccccc1C(=O)O	inactive

SMILES	outcome
C[N+]1(C)CCCCC1	inactive
CC[C@H](C)[C@H]1O[C@]2(C=C[C@@H]1C)C[C@@H]1C[C@@H](C/C=C(\C)[C@@H](O[C@H]3C[C@H](OC)[C@@H](O[C@H]4C[C@H](OC)[C@@H](NC)[C@H](C)O4)[C@H](C)O3)[C@@H](C)/C=C/C=C3\CO[C@@H]4[C@H](O)C(C)=C[C@@H](C(=O)O1)[C@]34O)O2	inactive
CCCCN(CC)c1c([N+](=O)[O-])cc(C(F)(F)F)cc1[N+](=O)[O-]	inactive
CC(C1CC1)C(O)(Cn1cncn1)c1ccc(Cl)cc1 (stereo not given)	inactive
CCOP(=S)(OCC)Oc1cc(C)nc(C(C)C)n1	inactive
Nc1c(Cl)cc([N+](=O)[O-])cc1Cl	inactive
CNC(=O)ON=C(C)SC	inactive
CC1=NNC(=O)N(/N=C/c2cccnc2)C1	inactive
CCCSP(=O)(OCC)Oc1ccc(Br)cc1Cl (stereo not given)	inactive
C#CCC1=C(C)C(OC(=O)C2C(C=C(C)C)C2(C)C)CC1=O (stereo not given)	inactive
COP(=O)(NC(C)=O)SC (stereo not given)	inactive
CC(C)[C@H](C(=O)O[C@H](C#N)c1cccc(Oc2ccccc2)c1)c1ccc(Cl)cc1	inactive
Cc1ccn2nc(S(=O)(=O)Nc3c(F)cccc3F)nc2n1	inactive
CCC(=NOC/C=C/Cl)C1=C(O)CC(C2CCOCC2)CC1=O (stereo not given)	inactive
CON=C(C(=O)OC)c1ccccc1CON=C(C)c1cccc(C(F)(F)F)c1	inactive
CNC(=O)Oc1cccc2c1OC(C)(C)O2	inactive
CCOP(=S)(OCC)Oc1ccc2c(C)c(Cl)c(=O)oc2c1	inactive
CCCCSP(=O)(SCCCC)SCCCC	inactive
CCOC(=O)CC(SP(=O)(OC)OC)C(=O)OCC (stereo not given)	inactive
COc1cccc(C(=O)NN(C(=O)c2cc(C)cc(C)c2)C(C)(C)C)c1C	inactive
